Our source for the AC50 and outcome values is PubChem BioAssay AID2284363 (EPA ToxCast).

This assay deals with Nuclear factor erythroid 2-related factor 2 (Homo sapiens) (UniProt Q16236). The experiment in a line: ERF_US_NR_hNFE2L2: Eurofins (ERF) Cell Based Nuclear Translocation LeadHunter Assay for human Transcription Factor Keap1-Nrf2 Agonism. The method, then: ERF_US_NR_hNFE2L2 is a cell-based, single-readout assay that uses extracted gene-proteins in a cell-line assay. Measurements were taken 6 hours after chemical dosing in a 384-well plate. See Keap1-Nrf2 Human Transcription Factor Cell Based Agonist Nuclear Translocation Assay, DiscoverX.ERF_US_NR_hNFE2L2 is an assay component calculated from the ERF_US_NR_hNFE2L2 assay. It is designed to measure protein fragment complementation using a type of binding reporter as detected by chemiluminescence with fluorimetry technology.Data from the assay component ERF_US_NR_hNFE2L2 was analyzed at the assay endpoint, ERF_US_NR_hNFE2L2, in the positive analysis fitting direction relative to DMSO as the negative control and baseline of activity. Using a type of binding reporter, gain-of-signal activity can be used to understand changes in binding as they relate to gene NFE2L2. To generalize the intended target to other relatable targets, this assay endpoint is annotated to the dna binding intended target family, where the subfamily is basic leucine zipper.
Sequence of Nuclear factor erythroid 2-related factor 2 (Homo sapiens) (Q16236 whole entry, looked up, the tested form may be a part): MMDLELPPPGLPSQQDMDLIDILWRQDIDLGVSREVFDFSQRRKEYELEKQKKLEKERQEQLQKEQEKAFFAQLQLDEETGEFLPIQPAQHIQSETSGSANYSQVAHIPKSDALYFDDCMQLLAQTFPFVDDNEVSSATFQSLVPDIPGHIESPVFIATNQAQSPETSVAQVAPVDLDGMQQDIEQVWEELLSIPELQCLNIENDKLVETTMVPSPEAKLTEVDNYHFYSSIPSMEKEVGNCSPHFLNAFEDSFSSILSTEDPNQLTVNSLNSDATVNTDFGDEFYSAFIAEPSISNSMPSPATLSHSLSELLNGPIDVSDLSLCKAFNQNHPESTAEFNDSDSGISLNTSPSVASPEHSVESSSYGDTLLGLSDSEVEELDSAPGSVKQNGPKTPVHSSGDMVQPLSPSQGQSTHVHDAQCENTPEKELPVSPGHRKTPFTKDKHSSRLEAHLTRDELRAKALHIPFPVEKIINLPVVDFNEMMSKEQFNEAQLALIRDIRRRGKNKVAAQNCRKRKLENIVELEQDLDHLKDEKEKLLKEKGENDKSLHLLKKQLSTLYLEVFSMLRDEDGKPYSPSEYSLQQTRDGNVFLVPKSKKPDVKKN
Cells were seeded in a total volume of 20 uL into white walled, 384-well microplates and incubated at 37C overnight prior to testing.For agonist determination, cells were incubated with sample to induce response. Intermediate dilution of sample stocks was performed to generate 5X sample in assay buffer. 5 uL of 5X sample was added to cells and incubated at room temperature for 6 hours. Final assay vehicle concentration was 1%. The results are expressed as a percent efficacy relative to the maximum response of the control ligand.

Active and inactive are the calls of the source. Rule for the calls: active = hit-call score of the fitted dose curve at least 0.9, where 1 is the maximum; inactive = score below 0.9.

As a reminder, the AC50 is the concentration giving half of the maximal activity seen. Consider `OCCC(F)(F)C(F)(F)C(F)(F)C(F)(F)C(F)(F)C(F)(F)C(F)(F)C(F)(F)F`, for which the AC50 is 1940 nM (active).

As for `O=C(O)C(F)(F)C(F)(F)C(F)(F)F`, the compound was called inactive.

For `O=C(O)C(F)(F)C(F)(F)C(F)(F)C(F)(F)C(F)(F)C(F)(F)C(F)(F)C(F)(F)Cl`, the compound was classed as inactive.

On to `O=C(O)CCC(F)(F)C(F)(F)C(F)(F)C(F)(F)C(F)(F)F`, for which the result was inactive.
